In PubChem BioAssay (NCI):
About 83,000 compounds went through this panel and 20% of them were active in at least one assay; those are over-represented in the sample as a whole.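 Single-dose data. Exposure time 48 hours. Values below 10 considered active.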 Activity calls are given as the source filed them.

These compounds were tested on HL-60(TB) leukemia (assay: NCI-60 one-dose screen, 48 h (100 = growth as untreated, 0 = no growth, -100 = all killed)). Conditions: 10 µM unless noted.

With `c1ccc(-c2cc(-c3cc(-c4ccccc4)on3)no2)cc1` as the compound, how does the growth read?
The growth was 64% (inactive).

With `Cc1cc(I)nc2ccccc12` as the compound, how does the growth read?
Its growth is 88.8% (inactive).

Which growth does the source give for `O=C(Nc1ncc(Cc2cccc(C(F)(F)F)c2)s1)c1ccc(-n2cnnn2)cc1` here?
Its growth is 70.8% (inactive).

`O=C1/C(=C/c2ccc3c(c2)OCO3)SC(=S)N1CCc1ccc(O)cc1` was tested. Which growth did it give?
Its growth is 90.9% (inactive).

For `COc1ccc(C(=O)C(CN(C)C)c2ccc(OC)cc2)cc1` (stereo not given), which growth is on record?
The growth was 36% (inactive).

Which growth does the source give for `CCCOC(=O)C1(O)CCCC1` here?
The growth was 107% (inactive).

How did the growth turn out when `O=C(CCN1CCCC1)Nc1ccc2c(NCc3ccccc3)c3ccccc3nc2c1` was run?
Its growth is -40.8% (active).

For `COc1cc2c(cc1OCCCCN1CCN(CC(=O)Nc3ccc(Cl)cc3C(=O)c3ccccc3Cl)CC1)N=CC1CCCN1C2=O` (stereo not given), which growth is on record?
The growth was -72.1% (active).

`COP(=O)(OC)C(c1ccccc1)(c1ccccc1)c1ccccc1` was tested. Which growth did it give?
Its growth is 45.3% (inactive).

For `CC1(C)OCC2OC3(C(=O)O)OC(C)(C)OC3C2O1` (stereo not given), which growth is on record?
Its growth is 98.2% (inactive).

How did the growth turn out when `Nc1cc2ccncc2c2ccccc12` was run?
The growth was 90% (inactive).

How did the growth turn out when `Cc1cn(C2CCCCO2)c(=O)nc1NO` (stereo not given) was run?
Its growth is 102% (inactive).

For `COc1cc2c(c(OC)c1OC)-c1ccc(NNC(N)=S)c(=O)cc1[C@@H](NC(C)=O)CC2`, which growth is on record?
The growth was -13.9% (active).

With `O=C(Nc1cccc2ccccc12)c1cc2ccccc2cc1O` as the compound, how does the growth read?
The growth was 9.13% (active).

Which growth does the source give for `CC(C)C[C@H](NC(=O)CCn1ccc2ccccc2c1=O)B(O)O` here?
Its growth is 28.1% (inactive).

How did the growth turn out when `COC1OC(COS(=O)OC)C(O)C(O)C1OS(=O)OC` (stereo not given) was run?
The growth was 82.6% (inactive).

Which growth does the source give for `CNC1(C#N)CCN(Cc2ccccc2)CC1` here?
The growth was 168% (inactive).

For `COc1cc2c(cc1OC)C(CC1(O)CCCCC1)N(S(=O)(=O)c1ccc(C)cc1)CC2` (stereo not given), which growth is on record?
The growth was -25% [100 µM] (active).

With `COc1cc(CN(c2ccc(C)cc2)C2OC(=O)c3ccccc32)cc(OC)c1OC` (stereo not given) as the compound, how does the growth read?
The growth was -30.4% (active).

`CN(C)Cc1c(-c2ccccc2)[nH]c2ccccc12` was tested. Which growth did it give?
The growth was 92.9% (inactive).

How did the growth turn out when `COc1cc(C2CC(c3ccc(Nc4ccnc5cc(Cl)ccc45)cc3)=NN2c2ccc(Cl)cc2)cc(OC)c1OC` (stereo not given) was run?
Its growth is 40.3% (inactive).

How did the growth turn out when `COC1=CC(=O)c2c(O)c3c(c(O)c2C1=O)CC(C)(O)OC3` (stereo not given) was run?
The growth was -57.1% (active).

Which growth does the source give for `CC(C)OCC(CCl)OC(=O)Nc1ccccc1` (stereo not given) here?
Its growth is 97.3% (inactive).

For `Cc1ccc(N(CC(=O)Nc2ccc(S(=O)(=O)NC3CCN(C)CC3)cc2)S(=O)(=O)c2ccc(Cl)cc2)cc1`, which growth is on record?
Its growth is 75.7% (inactive).

With `CC1c2ccccc2-c2ccccc2N1C` (stereo not given) as the compound, how does the growth read?
Its growth is 106% (inactive).

`NC(=O)c1ccc2c(c1)OCO2` was tested. Which growth did it give?
The growth was 103% (inactive).

For `COc1cccc2c(=O)c3c(sc12)c(NCCCN)nc1ccccc13`, which growth is on record?
The growth was 44.2% (inactive).

How did the growth turn out when `N#C/C(=C/c1c(O)ccc2ccccc12)C(N)=O` was run?
The growth was 103% (inactive).

`COc1cc(-c2ccc(-c3ccc(C(=N)N)cc3)s2)cc(OC)c1OC` was tested. Which growth did it give?
Its growth is 3.15% (active).

For `ClC1=C(Br)C(Br)(Br)C(=C(Br)Br)C1(Br)Br`, which growth is on record?
The growth was 29.8% (inactive).

For `CCC(C)(C)c1cc(O)c(C(C)(C)CC)cc1O`, which growth is on record?
The growth was -9.67% (active).

`O=C(O)c1cccc2c1C(=O)N(c1ccc3c(c1)Cc1ccccc1-3)C2=O` was tested. Which growth did it give?
Its growth is 112% (inactive).

Which growth does the source give for `CN(C)CCS(=O)(=O)Nc1cc(-c2ccc3ncnc(Nc4ccc(F)c(Cl)c4)c3c2)cnc1Cl` here?
The growth was -15% (active).

For `O=CN1N=C(c2ccc(Nc3ccnc4cc(Cl)ccc34)cc2)CC1c1ccccc1` (stereo not given), which growth is on record?
The growth was -25.8% (active).

How did the growth turn out when `N=C(N)N=Nc1ccc(NN=C(N)N)c2ccccc12` was run?
The growth was 113% (inactive).

Which growth does the source give for `CC(CO)(CO)C(=O)O` here?
Its growth is 108% (inactive).

For `C/C(=C\c1ccc(OCC(=O)O)c(Cl)c1Cl)[N+](=O)[O-]`, which growth is on record?
The growth was 79.8% (inactive).

`COc1ccc(S(=O)(=O)NCCCNc2nccc(-c3c(-c4cccc([N+](=O)[O-])c4)nc4sccn34)n2)cc1` was tested. Which growth did it give?
Its growth is 22.9% (inactive).

Which growth does the source give for `COc1ccc(C(=O)N/N=C/c2cc(C(F)(F)F)ccc2Cl)cc1` here?
The growth was 100% (inactive).

For `CCCCN1CCN(c2ccc3nc(-c4ccc5nc(-c6ccc(OCC)cc6)[nH]c5c4)[nH]c3c2)CC1`, which growth is on record?
Its growth is 34.3% (inactive).
